Here are results for six compounds from ChEMBL document CHEMBL1961873, “Compounds: GSK PKIS; Assays: Nanosyn kinase panel” (2012).

Experiment [1] has as its target Tyrosine-protein kinase receptor UFO (Homo sapiens) (UniProt P30530). Particulars: at 1 µM.
Experiment [2] deals with Tyrosine-protein kinase Blk (Homo sapiens) (UniProt P51451). Particulars: at 0.1 µM.
For experiment [3] the target is unchanged. Particulars: at 1 µM.
The target of experiment [4] is T1, Cytoplasmic tyrosine-protein kinase BMX (Homo sapiens) (UniProt P51813).
T1 sequence (whole entry): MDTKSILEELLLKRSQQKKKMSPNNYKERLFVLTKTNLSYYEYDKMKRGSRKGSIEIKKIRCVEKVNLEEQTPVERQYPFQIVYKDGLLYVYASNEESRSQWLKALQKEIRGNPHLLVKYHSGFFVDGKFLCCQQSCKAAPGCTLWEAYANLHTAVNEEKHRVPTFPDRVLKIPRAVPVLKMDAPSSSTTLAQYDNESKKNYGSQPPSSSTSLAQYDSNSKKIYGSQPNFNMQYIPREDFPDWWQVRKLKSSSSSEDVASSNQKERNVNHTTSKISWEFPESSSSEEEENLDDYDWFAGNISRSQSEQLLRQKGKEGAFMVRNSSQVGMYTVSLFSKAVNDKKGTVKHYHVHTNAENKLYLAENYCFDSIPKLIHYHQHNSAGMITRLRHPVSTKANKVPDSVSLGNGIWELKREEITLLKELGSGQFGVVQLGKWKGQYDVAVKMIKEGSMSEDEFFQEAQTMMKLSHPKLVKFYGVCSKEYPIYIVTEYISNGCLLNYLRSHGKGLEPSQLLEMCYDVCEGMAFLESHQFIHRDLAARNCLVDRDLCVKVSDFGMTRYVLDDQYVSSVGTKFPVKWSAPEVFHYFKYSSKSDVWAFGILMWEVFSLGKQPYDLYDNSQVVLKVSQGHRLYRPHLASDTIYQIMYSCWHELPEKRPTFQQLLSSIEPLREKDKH
The note with it: at 0.1 µM.

For experiment [5], the target named is T1, Cytoplasmic tyrosine-protein kinase BMX (Homo sapiens). Particulars: at 1 µM.
For experiment [6], the target named is Protein-tyrosine kinase 6 (Homo sapiens) (UniProt Q13882). The note with it: at 0.1 µM.
Protein-tyrosine kinase 6 (Homo sapiens), sequence (Q13882 whole entry, looked up): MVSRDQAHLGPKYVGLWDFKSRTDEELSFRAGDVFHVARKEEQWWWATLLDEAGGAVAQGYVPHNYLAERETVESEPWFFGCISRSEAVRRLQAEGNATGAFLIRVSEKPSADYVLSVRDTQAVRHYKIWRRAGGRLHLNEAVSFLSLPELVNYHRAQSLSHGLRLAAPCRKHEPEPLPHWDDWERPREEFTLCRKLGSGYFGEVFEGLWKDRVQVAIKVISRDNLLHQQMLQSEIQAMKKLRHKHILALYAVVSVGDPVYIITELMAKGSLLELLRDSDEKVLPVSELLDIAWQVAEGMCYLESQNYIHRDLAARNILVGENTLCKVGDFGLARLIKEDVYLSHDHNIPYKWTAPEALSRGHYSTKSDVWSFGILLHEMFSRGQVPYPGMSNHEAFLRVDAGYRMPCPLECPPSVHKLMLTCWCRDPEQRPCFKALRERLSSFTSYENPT
Experiment [7] has the same target. Particulars: at 1 µM.
Experiment [8] concerns the target Tyrosine-protein kinase BTK (Homo sapiens) (UniProt Q06187). The note with it: at 0.1 µM.
Experiment [9] has the same target. The note with it: at 1 µM.
The target in experiment [10] is Tyrosine-protein kinase CSK (Homo sapiens) (UniProt P41240). Particulars: at 0.1 µM.
Tyrosine-protein kinase CSK (Homo sapiens), sequence (P41240 2-450 limits assumed): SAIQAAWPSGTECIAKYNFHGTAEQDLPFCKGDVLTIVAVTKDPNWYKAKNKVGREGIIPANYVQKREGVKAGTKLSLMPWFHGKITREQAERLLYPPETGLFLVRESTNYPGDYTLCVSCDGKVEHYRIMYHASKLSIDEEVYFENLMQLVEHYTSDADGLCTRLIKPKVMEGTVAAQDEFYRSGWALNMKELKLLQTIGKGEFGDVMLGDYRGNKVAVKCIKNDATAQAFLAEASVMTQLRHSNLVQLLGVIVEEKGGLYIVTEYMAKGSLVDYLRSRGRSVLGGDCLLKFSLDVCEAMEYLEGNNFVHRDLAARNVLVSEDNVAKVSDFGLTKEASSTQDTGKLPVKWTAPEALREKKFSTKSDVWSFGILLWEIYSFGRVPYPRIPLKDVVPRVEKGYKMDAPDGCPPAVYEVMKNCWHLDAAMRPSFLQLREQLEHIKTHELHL
For experiment [11] the target is unchanged. Particulars: at 1 µM.
Experiment [12] addresses T2, Discoidin domain-containing receptor 2 (Homo sapiens) (UniProt Q16832).
T2 sequence (whole entry): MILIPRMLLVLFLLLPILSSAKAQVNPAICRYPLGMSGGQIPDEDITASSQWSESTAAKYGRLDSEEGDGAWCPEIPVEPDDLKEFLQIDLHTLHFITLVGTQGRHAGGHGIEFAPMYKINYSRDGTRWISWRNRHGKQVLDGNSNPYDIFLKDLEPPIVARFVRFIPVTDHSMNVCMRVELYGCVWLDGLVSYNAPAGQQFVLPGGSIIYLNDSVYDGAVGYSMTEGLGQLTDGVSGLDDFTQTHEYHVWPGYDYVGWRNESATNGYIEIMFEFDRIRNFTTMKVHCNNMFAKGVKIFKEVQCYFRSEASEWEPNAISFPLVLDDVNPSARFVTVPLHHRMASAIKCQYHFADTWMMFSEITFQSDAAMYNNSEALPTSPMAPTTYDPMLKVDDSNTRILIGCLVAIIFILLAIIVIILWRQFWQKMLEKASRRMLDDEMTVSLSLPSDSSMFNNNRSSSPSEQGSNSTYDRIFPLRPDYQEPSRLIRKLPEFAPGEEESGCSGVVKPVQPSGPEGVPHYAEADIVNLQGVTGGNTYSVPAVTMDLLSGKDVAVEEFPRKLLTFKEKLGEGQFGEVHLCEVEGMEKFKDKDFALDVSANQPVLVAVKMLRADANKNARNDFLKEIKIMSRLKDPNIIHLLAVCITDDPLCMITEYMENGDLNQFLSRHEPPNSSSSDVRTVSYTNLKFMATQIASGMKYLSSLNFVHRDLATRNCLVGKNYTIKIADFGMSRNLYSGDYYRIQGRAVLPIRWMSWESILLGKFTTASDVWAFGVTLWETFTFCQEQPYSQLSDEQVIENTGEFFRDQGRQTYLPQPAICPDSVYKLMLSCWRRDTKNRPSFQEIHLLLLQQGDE
The note with it: at 0.1 µM.

The target in experiment [13] is T2, Discoidin domain-containing receptor 2 (Homo sapiens). Particulars: at 1 µM.
In experiment [14] the target is Epidermal growth factor receptor (Homo sapiens) (UniProt P00533). The note with it: at 0.1 µM.
For experiment [15] the target is unchanged. The note with it: at 1 µM.
The test system of experiment [16] is Epidermal growth factor receptor (Homo sapiens), P00533 [L858R]. The note with it: at 0.1 µM.
Experiment [17] shares this test system. The note with it: at 1 µM.
Experiment [18] relates to Epidermal growth factor receptor (Homo sapiens), P00533 [L861Q]. Particulars: at 0.1 µM.
Experiment [19] has the same test system. Particulars: at 1 µM.
Experiment [20] has as its system Epidermal growth factor receptor (Homo sapiens), P00533 [T790M]. Particulars: at 0.1 µM.

A word on the inhibition: it is the relative decrease from the control value, in per cent.

Tyrosine-protein kinase Blk (Homo sapiens), sequence (P51451 2-505 limits assumed): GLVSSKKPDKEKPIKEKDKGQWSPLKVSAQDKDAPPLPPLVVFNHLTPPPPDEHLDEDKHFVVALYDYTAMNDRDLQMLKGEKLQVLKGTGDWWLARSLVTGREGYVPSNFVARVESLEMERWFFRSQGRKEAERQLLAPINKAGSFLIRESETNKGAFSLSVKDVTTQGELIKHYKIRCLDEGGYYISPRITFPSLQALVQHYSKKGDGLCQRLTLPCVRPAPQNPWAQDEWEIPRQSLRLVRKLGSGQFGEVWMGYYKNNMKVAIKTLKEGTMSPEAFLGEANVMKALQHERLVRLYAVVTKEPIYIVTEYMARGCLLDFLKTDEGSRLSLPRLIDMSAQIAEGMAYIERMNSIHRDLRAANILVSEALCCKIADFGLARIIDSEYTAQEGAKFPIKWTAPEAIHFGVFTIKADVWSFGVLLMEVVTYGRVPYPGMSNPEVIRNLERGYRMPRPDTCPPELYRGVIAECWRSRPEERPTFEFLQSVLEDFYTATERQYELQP
Tyrosine-protein kinase BTK (Homo sapiens), sequence (Q06187 whole entry): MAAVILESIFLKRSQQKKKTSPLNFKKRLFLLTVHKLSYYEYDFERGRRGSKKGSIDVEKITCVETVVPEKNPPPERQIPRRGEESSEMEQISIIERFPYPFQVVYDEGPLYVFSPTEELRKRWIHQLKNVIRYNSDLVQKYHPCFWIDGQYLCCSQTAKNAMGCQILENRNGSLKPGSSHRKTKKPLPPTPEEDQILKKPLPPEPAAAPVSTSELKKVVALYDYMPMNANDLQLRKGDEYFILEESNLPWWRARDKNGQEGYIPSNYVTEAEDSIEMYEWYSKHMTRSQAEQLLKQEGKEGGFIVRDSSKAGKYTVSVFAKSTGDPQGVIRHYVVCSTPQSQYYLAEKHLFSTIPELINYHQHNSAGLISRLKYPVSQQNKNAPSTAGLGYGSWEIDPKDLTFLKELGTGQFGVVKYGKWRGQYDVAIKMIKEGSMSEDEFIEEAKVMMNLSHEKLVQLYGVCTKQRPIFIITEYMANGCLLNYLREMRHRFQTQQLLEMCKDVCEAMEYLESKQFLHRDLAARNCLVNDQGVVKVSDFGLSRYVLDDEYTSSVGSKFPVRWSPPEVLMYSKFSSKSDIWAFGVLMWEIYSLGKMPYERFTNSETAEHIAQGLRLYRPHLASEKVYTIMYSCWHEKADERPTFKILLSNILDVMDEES
Epidermal growth factor receptor (Homo sapiens), P00533 [T790M], sequence (P00533 whole entry T790M): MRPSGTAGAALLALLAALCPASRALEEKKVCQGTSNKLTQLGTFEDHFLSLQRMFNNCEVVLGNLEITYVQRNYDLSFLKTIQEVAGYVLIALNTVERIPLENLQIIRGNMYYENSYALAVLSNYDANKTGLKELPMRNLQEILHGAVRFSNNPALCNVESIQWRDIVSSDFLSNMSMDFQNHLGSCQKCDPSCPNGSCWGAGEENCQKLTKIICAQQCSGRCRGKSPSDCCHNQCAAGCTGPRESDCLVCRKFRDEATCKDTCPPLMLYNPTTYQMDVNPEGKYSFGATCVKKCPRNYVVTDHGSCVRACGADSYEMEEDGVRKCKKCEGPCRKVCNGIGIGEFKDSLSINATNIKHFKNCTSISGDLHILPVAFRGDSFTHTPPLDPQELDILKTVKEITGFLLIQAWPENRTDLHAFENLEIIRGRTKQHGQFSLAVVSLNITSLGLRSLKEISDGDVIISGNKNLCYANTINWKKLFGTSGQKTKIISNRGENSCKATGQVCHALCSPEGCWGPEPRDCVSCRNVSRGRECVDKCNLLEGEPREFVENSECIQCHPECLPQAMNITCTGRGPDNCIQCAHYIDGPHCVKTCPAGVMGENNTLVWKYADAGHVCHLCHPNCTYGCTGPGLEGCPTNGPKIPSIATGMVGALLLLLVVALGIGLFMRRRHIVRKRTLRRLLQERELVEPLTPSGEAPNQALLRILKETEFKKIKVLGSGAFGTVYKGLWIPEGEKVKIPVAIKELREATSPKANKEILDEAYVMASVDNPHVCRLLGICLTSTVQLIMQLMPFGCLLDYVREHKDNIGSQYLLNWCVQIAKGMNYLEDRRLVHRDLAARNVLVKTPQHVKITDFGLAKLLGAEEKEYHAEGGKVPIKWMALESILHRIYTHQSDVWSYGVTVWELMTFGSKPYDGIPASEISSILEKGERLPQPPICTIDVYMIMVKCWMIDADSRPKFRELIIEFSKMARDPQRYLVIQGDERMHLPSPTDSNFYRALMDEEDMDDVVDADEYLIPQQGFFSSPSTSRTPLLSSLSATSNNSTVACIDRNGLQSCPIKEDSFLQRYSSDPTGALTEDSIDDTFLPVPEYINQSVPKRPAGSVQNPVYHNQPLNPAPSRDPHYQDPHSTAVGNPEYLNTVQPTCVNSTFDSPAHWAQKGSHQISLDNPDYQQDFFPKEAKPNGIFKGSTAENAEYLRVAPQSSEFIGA
Tyrosine-protein kinase receptor UFO (Homo sapiens), sequence (P30530 whole entry): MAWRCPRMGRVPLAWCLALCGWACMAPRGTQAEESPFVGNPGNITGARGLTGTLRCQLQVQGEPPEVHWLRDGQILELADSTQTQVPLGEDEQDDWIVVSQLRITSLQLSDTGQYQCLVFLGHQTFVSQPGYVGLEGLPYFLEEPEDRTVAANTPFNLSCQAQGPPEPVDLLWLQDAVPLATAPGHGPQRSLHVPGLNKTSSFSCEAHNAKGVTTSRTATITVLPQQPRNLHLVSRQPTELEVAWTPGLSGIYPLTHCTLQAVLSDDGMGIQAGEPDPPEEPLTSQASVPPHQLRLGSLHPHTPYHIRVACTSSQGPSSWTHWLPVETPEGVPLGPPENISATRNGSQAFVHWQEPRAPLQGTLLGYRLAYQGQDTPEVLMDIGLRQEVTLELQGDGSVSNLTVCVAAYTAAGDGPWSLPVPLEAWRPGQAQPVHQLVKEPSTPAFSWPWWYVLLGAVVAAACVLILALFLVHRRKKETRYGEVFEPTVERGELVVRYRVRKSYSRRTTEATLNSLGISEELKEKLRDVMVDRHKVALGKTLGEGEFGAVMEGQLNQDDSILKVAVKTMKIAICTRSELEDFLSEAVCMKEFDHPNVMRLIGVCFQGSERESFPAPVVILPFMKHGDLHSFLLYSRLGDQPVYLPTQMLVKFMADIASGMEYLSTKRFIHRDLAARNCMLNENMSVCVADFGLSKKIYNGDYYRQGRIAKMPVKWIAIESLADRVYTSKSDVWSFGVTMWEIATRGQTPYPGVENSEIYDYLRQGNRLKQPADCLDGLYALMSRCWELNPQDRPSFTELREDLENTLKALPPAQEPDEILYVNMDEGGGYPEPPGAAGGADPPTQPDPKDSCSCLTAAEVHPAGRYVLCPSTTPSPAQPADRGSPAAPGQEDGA

With `CNC(=O)c1cc(-c2ccc(F)cc2)cc(-c2ccc(S(=O)(=O)N3CCCC3)cc2)c1N`, the inhibition is -4.04% in experiment [1]; 2.16% in [2]; 2.11% in experiment [3]; 2.06% in experiment [4]; 2.39% in experiment [5]; 1.87% in experiment [6]. Also, the inhibition in [7] is 1.57%; in [8] it was -1.58%; in [9], -0.59%; in experiment [10] it was -0.99%; in experiment [11], 2.28%; in [12], 1.09%. Also, the inhibition is 1.38% in experiment [13]; 5.94% in [14]; 6.92% in experiment [15]; 0.45% in experiment [16]; 5.35% in experiment [17]; 2.56% in experiment [18]. Further, the inhibition was determined as 4.86% in experiment [19] and 0.67% in experiment [20].

As for `CC(C)COC(=O)c1ccc2c(c1)/C(=C/Nc1ccc(S(N)(=O)=O)cc1)C(=O)N2`, the inhibition in experiment [1] was 13.2%; in experiment [2], 1.11%; in [3], 28.6%; in [4], 0.73%; in experiment [5], -1.5%; in experiment [6], -2.24%. Further, the inhibition was -2.63% in experiment [7]; -1.47% in [8]; -1.1% in experiment [9]; -2.24% in experiment [10]; -1.85% in [11]; -1.05% in experiment [12]. Besides, the inhibition is 2.05% in experiment [13]; 1.64% in [14]; 4.58% in [15]; -0.29% in experiment [16]; 0.49% in experiment [17]; -1.62% in experiment [18]. Also, the inhibition in experiment [19] is -0.46%; in experiment [20], -1.76%.

In the case of `COc1ccc2c(-c3ccnc(Nc4cccc(OC(F)(F)F)c4)n3)cnn2n1`, the inhibition was -4.65% in experiment [1]; 3.16% in experiment [2]; 4.41% in [3]; 0.75% in [4]; 8.05% in experiment [5]; 7.26% in [6]. The inhibition in [7] came out at 7.21%; in experiment [8], 1.66%; in experiment [9] it was 2.02%; in experiment [10], 8.18%; in experiment [11], 12.2%; in experiment [12], 1.53%. Further, the inhibition in [13] was determined as 3.16%; in experiment [14] it was 1.3%; in [15] it was 2.97%; in experiment [16], 4.17%; in experiment [17] it was 5.43%; in [18] it was 2.8%. Besides, the inhibition in [19] was 4.76%; in [20], 2.35%.

As for `CN1CCC(n2cnc(-c3ccc(F)cc3)c2-c2ccnc(N)n2)CC1`, the inhibition in [1] came out at 0.24%; in experiment [2] it was 1.67%; in experiment [3], 6.71%; in experiment [4] it was 3.52%; in [5], 4.58%; in experiment [6], 3.49%. Moreover, the inhibition in experiment [7] turned out to be 8.09%; in experiment [8], 0.47%; in experiment [9], 0.93%; in experiment [10], 7.73%; in experiment [11], 1.95%; in experiment [12] it was 0.93%. The inhibition in experiment [13] amounted to 1.6%; in experiment [14], 5.7%; in [15], 12.2%; in [16] it was 3.61%; in experiment [17] it was 16.5%; in [18], 1.43%. Also, the inhibition was 6.75% in experiment [19] and -0.02% in experiment [20].

As for `COc1ccc(CNC(=O)c2ccc(-c3cc(-c4nnc(C)o4)ccc3C)cc2)cc1`, the inhibition in [1] was 2.74%; in experiment [2] it was 2.54%; in [3], 0.87%; in [4], -0.31%; in experiment [5] it was 0.63%; in experiment [6], 0.56%. Further, the inhibition in experiment [7] was 4.1%; in [8], 0.04%; in [9] it was 2.36%; in experiment [10], 3.65%; in experiment [11] it was 6.32%; in experiment [12], 4.36%. The inhibition in experiment [13] came to 4.67%; in experiment [14], 2.84%; in experiment [15], 4.15%; in experiment [16] it was 0.12%; in experiment [17] it was 8.38%; in experiment [18], 1.79%. Moreover, the inhibition in experiment [19] is 7.03%; in experiment [20], 1.31%.

Regarding `COC(=O)Nc1nc2ccc(S(=O)(=O)c3ccc(NC(=O)Nc4cc(C(F)(F)F)ccc4F)cc3)cc2[nH]1`, the inhibition in [1] was -1.71%; in experiment [2] it was 1.71%; in [3] it was 3.18%; in [4], 6.6%; in [5] it was 5.12%; in [6] it was 2.94%. Also, the inhibition was 2.51% in experiment [7]; 1.86% in [8]; 0.94% in experiment [9]; 2.8% in [10]; -1.83% in experiment [11]; 10.3% in experiment [12]. For the same compound, the inhibition in [13] is 62.7%; in experiment [14], 0.69%; in [15], 7.04%; in [16] it was -0.69%; in experiment [17], 1.58%; in experiment [18], 0.81%. The figures for the inhibition in experiment [19] and in experiment [20] were 2.11% and 2.47%, respectively.
